# Measured values as given in the supplement of paper PMC6411743.
# ± gives the standard deviation of the averaged measurements. About 5,400 targets were measured; listed, in parts, are those with the largest changes and a random draw of the rest.
# Molecular target: T1, FARSB (UniProt Q9NSD9)
# T1 sequence (whole entry): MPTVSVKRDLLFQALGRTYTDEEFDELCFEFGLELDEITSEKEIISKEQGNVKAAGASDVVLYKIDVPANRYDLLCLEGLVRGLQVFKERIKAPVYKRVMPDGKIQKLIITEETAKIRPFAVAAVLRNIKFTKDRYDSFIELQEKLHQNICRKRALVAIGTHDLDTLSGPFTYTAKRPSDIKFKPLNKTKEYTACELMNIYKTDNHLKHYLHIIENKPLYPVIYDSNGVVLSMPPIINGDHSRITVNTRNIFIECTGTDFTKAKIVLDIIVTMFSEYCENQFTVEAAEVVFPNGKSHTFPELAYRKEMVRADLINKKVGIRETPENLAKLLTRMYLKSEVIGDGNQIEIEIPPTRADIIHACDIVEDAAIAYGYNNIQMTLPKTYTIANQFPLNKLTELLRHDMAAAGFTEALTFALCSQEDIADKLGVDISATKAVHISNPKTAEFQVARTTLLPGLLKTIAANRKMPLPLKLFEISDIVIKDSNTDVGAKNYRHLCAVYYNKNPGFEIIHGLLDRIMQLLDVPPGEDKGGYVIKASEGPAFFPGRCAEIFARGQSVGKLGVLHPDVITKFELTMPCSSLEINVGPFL
# Assay: NP40-soluble protein abundance relative to vehicle (solubility fold change) (ratio); higher = more soluble protein in presence of GTP
# Description: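 Solubility proteome profiling in Jurkat crude lysate. Lysate was treated with Mg-GTP (0.1-10 mM) for 10 min at room temperature and 3 min at 37 °C, then solubilised with 0.8% NP40 and benzonase, followed by ultracentrifugation. Proteins were quantified by TMT10 LC-MS/MS; the value is the NP40-soluble abundance relative to the NP40-processed vehicle, from 3 independent experiments.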
structure (smiles),measurement,setting,value
Nc1nc2c(ncn2[C@@H]2O[C@H](COP(=O)(O)OP(=O)(O)OP(=O)(O)O)[C@@H](O)[C@H]2O)c(=O)[nH]1 [guanosine triphosphate],NP40-soluble protein abundance,concentration: 0.1mM,1.05 ± 0.043
same,NP40-soluble protein abundance,concentration: 0.5mM,1.06 ± 0.074
same,NP40-soluble protein abundance,concentration: 1mM,0.933 ± 0.035
same,NP40-soluble protein abundance,concentration: 2mM,0.944 ± 0.091
same,NP40-soluble protein abundance,concentration: 4mM,0.954 ± 0.064
same,NP40-soluble protein abundance,concentration: 6mM,0.925 ± 0.059
same,NP40-soluble protein abundance,concentration: 8mM,0.875 ± 0.012
same,NP40-soluble protein abundance,concentration: 10mM,0.844 ± 0.057
